# Measured values taken from PubChem BioAssay (NCATS).
# Where “and” joins values, the source holds several entries; their conditions need not be identical. Identical values can stand only once. Results filed as inconclusive are left out. Entries that show only a call come without a potency. The source holds several records for some structures; these can differ, active in one and inactive in another. Calls of active or inactive are those of the source. Unless noted, the call rests on the fitted dose curve; in most records, active means well fitted curve in the direction sought with a large enough effect; inconclusive means small, poorly fitted or top-dose-only effect, or another doubt; inactive means no such curve, though single readings can be large; an effect the other way counts as inactive or inconclusive.
# Columns and labels:
# [1] = target: Metallo-beta-lactamase type 2 (Klebsiella pneumoniae) (UniProt C7C422); test: qHTS to identify inhibitors of the New Delhi Metallo-beta-lactamase (NDM): assay validation screen against the NCATS LOPAC Collection (AID 1794843)
# Chain of Metallo-beta-lactamase type 2 (Klebsiella pneumoniae) (C7C422 whole entry, looked up): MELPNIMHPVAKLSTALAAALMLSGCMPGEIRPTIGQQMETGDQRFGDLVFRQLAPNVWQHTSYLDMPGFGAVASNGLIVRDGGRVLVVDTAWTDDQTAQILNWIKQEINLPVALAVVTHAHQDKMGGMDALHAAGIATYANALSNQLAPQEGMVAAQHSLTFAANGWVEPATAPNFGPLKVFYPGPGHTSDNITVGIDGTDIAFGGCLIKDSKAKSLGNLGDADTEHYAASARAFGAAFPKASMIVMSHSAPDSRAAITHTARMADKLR
# Method in brief: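 Absorbance at 485 nm from nitrocefin turnover (50 uM solution added), read at plateau, gives the read-out. Compounds in DMSO were incubated first with 2 nM final NDM-1 in pH 7.0 HEPES buffer containing 1 uM ZnSO4 and 0.01% Tween20.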
# [2] = target: Glutathione peroxidase 1 (Homo sapiens) (UniProt P07203); test: Primary qHTS Assay for Inhibitors of Recombinant Selenoprotein Glutathione Peroxidase 1 (GPX1) (AID 1845191); further: nearly all actives have a fitted effect of over 65% in size; further: potency means the concentration at half of the fitted maximal effect
# Chain of Glutathione peroxidase 1 (Homo sapiens) (P07203 whole entry, looked up): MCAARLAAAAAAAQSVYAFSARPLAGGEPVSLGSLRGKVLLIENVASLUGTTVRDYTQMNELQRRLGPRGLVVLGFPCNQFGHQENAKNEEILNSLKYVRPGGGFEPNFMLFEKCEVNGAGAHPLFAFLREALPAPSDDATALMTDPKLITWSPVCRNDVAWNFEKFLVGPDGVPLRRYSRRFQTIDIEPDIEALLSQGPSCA
# Method in brief: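 GR-coupled readout: NADPH consumption tracked by fluorescence, ex 340/em 450 nm, at t=0 and after 15 min at RT. Final mix 10 nM GPX1, 1 mM GSH, 0.5 mM CHP, 0.5 mM NADPH, 100 nM GR, 0.01% BSA, following 30 min enzyme–compound preincubation.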
# [3] = target: Phospholipid hydroperoxide glutathione peroxidase GPX4 (Homo sapiens) (UniProt P36969); test: Primary qHTS Assay for Inhibitors of Recombinant Selenoprotein Glutathione Peroxidase 4 (GPX4) (AID 1845192); further: nearly all actives have a fitted effect of over 65% in size; further: potency means the concentration at half of the fitted maximal effect
# Chain of Phospholipid hydroperoxide glutathione peroxidase GPX4 (Homo sapiens) (P36969 whole entry, looked up): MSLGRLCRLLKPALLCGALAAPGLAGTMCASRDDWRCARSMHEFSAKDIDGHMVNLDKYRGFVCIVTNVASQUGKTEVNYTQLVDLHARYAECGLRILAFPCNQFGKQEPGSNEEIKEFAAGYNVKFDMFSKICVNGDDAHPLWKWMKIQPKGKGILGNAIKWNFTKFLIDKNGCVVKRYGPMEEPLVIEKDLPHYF
# Method in brief: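 Steps: GPX4 plus compound, 30 min RT; add GR/GSH/NADPH master mix; start with cumene hydroperoxide; read 340/450 nm fluorescence at 0 and 15 min. Finals were 200 nM GPX4, 1 mM GSH, 0.5 mM CHP, 0.5 mM NADPH, 100 nM GR.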
# [4] = NCATS anti-infectives library activity on HEK293 viability as a counter-qHTS vs the C. elegans viability qHTS (AID 1745854)
# Method in brief: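 CellTiter-Glo luminescence, read on a CCD imager, scored viability of HEK293 cells after 24 hr compound exposure at 37C. Library tested in several concentrations, 1:5 steps, up to 41.7 uM; digitonin served as control.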
# [5] = target: Rap guanine nucleotide exchange factor 4 (Homo sapiens) (UniProt Q8WZA2); test: Confirmatory qHTS for agonist of cAMP-regulated guanine nucleotide exchange factor 4 (EPAC2) (AID 1645884);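 further: nucleotide exchange releases bodipy-GDP from Rap1 and this lowers its fluorescence; nearly all actives have a fitted effect of over 65% in size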
# Chain of Rap guanine nucleotide exchange factor 4 (Homo sapiens) (Q8WZA2 whole entry, looked up): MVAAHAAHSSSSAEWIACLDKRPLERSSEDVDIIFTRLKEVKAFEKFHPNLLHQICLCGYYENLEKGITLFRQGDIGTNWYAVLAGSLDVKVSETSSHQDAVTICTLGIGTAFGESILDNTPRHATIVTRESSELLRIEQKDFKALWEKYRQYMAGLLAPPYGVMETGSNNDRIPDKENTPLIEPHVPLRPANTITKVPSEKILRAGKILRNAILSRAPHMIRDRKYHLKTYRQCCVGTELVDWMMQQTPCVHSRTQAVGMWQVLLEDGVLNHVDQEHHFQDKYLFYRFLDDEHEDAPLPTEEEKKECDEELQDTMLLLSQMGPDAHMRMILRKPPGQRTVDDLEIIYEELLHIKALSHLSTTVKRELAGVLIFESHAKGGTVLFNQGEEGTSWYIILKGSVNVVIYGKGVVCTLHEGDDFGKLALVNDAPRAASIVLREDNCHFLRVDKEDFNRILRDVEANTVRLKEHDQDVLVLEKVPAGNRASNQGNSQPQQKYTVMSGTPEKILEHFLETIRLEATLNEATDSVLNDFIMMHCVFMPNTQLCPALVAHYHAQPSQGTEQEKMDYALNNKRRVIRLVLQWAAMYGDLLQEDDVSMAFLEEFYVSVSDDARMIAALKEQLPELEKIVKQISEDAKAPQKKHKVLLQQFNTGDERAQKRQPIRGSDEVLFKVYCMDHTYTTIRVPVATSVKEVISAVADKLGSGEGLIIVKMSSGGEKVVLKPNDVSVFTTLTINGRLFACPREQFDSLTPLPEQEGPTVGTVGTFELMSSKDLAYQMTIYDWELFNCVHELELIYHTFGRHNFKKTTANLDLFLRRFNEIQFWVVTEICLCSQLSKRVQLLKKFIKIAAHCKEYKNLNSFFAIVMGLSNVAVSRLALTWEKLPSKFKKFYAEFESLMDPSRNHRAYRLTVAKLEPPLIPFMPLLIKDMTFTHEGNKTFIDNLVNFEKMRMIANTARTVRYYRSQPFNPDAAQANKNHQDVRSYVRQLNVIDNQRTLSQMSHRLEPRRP
# [6] = NCATS anti-infectives library activity on the primary C. elegans qHTS viability assay (AID 1745855; calls by dose curve; further: potency means the concentration at half of the fitted maximal effect)
# Method in brief: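 Titration-based screen in worms: eggs hatched overnight in M9, L1 larvae fed TOP10 capsules in S medium with compound, incubated 21 °C for 7 days; fluorescent objects gated by size and intensity at days 0, 3 and 7.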
# [7] = target: Catechol O-methyltransferase (Homo sapiens) (UniProt P21964); test: Confirmatory Screen for Target Class Profiling of Small Molecule Inhibitors of Methyltransferases (AID 1745852; calls by dose curve; further: potency means the concentration at half of the fitted maximal effect); settings: MTase-Glo luminescence, SAH detection, recombinant enzyme; measured here: COMT max response; stronger effect = lower value
# Chain of Catechol O-methyltransferase (Homo sapiens) (P21964 whole entry, looked up): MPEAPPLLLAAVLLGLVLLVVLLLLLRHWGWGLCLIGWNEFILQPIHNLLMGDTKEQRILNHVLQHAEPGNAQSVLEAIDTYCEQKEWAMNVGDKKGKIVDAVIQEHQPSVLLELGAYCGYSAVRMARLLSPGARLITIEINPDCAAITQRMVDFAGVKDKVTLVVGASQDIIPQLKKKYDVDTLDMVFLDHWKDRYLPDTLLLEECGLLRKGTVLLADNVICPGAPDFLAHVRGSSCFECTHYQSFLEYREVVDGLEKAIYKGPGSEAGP
# [8] = target: Guanidinoacetate N-methyltransferase (Homo sapiens) (UniProt Q14353); test: as above; settings: MTase-Glo luminescence, SAH detection, recombinant enzyme; activity change, negative = inhibition: at 57.3 µM (top of the series) unless noted
# [9] = target: Nicotinamide N-methyltransferase (Homo sapiens) (UniProt P40261); test: as above; settings: MTase-Glo luminescence, SAH detection, recombinant enzyme; measured here: NNMT max response; stronger effect = lower value
# Chain of Nicotinamide N-methyltransferase (Homo sapiens) (P40261 whole entry, looked up): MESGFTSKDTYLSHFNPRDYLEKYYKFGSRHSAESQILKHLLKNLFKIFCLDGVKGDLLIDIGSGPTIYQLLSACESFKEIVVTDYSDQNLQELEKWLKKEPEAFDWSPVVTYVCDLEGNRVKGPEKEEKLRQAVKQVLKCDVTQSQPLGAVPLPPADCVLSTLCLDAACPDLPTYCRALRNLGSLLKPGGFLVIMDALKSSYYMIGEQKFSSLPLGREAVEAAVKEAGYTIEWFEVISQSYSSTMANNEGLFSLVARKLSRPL
# [10] = target: Phenylethanolamine N-methyltransferase (Homo sapiens) (UniProt P11086); test: as above; settings: MTase-Glo luminescence, SAH detection, recombinant enzyme; measured here: PNMT max response; stronger effect = lower value
# Chain of Phenylethanolamine N-methyltransferase (Homo sapiens) (P11086 whole entry, looked up): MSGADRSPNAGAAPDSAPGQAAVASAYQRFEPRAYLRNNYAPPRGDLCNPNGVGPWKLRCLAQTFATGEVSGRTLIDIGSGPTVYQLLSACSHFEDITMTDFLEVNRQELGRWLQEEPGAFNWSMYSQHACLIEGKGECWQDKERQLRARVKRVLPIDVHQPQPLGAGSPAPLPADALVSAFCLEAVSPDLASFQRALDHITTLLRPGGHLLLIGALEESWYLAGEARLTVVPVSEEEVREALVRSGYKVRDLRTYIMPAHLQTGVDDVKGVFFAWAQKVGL
# [11] = target: Luciferin 4-monooxygenase (Photinus pyralis) (UniProt P08659); test: Primary firefly luciferase (FLuc) qHTS assay for identification of artifact compounds. (AID 1845220); further: nearly all actives have a fitted effect of over 60% in size
# Method in brief: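 Titrated compounds were incubated 15 min at RT, protected from light, with luciferin and ATP at 10 uM; reaction started with 10 nM FLuc, luminescence imaged at 5 min, and concentration-response fitted by Hill equation.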
# [12] = Primary fluorescence-based thiol-reactive (MSTI) qHTS assay for identification of artifact compounds. (AID 1845221); further: nearly all actives have a fitted effect of over 65% in size; further: potency means the concentration at half of the fitted maximal effect
# Method in brief: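 Probe: MSTI 4 uM, PBS pH 7.4, 2% DMSO. Incubation 1 h, RT, light-protected. Readout fluorescence 525/598 nm.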
# [13] = Primary redox qHTS assay for identification of artifact compounds. (AID 1845223)
# Method in brief: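 Redox-cycling detection via DTT (250 uM final) oxidation coupled to Amplex Red (25 uM)/HRP (250 mU/mL) in HBSS. 15 min preincubation plus 30 min after DTT, room temperature. Ex/Em 525/598 nm; 4-parameter Hill fit against DMSO and 10 uM DA3003.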
# [14] = tested on: Nanoluciferase (engineered Oplophorus gracilirostris luciferase); test: Primary Nanoluciferase (NLuc) qHTS assay for identification of artifact compounds. (AID 1845222);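 further: NLuc secreted into diluted conditioned medium of S16 cells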
# Method in brief: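 qHTS format, against NLuc in S16 cell-conditioned medium. Nano-Glo substrate 1:100 was added after 15 min at room temperature. Luminescence was taken after a further 5 min.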
# [15] = Viability counterscreen for antagonist of constitutive androstane receptor (CAR) against the NCATS DSHEA and TCM libraries (AID 1794837);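 further: compound exposure lasted 24 h before viability reading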
# Method in brief: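 Cell viability, CellTiter-Fluor, Ex/Em 405/540 nm, 1 h at 37C. HepG2-CYP2B6-hCAR, 2,500 cells/well; cpds + CITCO 48 uM final (antagonist mode), 24 h, 37C/5% CO2.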
# [16] = Viability counterscreen for agonist of constitutive androstane receptor (CAR) against the NCATS DSHEA and TCM libraries (AID 1794838)
# Method in brief: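 Viability by CellTiter-Fluor fluorescence, 405/540 nm, after 1 h at 37C. HepG2-CYP2B6-hCAR cells were exposed 24 h to test substances in presence of 0.75 uM PK11195 (final).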
# [17] = target: Nuclear receptor subfamily 1 group I member 3 (Homo sapiens) (UniProt Q14994); test: Primary qHTS for agonist of constitutive androstane receptor (CAR) against the NCATS DSHEA and TCM libraries (AID 1794839); further: potency means the concentration at half of the fitted maximal effect
# Chain of Nuclear receptor subfamily 1 group I member 3 (Homo sapiens) (Q14994 whole entry, looked up): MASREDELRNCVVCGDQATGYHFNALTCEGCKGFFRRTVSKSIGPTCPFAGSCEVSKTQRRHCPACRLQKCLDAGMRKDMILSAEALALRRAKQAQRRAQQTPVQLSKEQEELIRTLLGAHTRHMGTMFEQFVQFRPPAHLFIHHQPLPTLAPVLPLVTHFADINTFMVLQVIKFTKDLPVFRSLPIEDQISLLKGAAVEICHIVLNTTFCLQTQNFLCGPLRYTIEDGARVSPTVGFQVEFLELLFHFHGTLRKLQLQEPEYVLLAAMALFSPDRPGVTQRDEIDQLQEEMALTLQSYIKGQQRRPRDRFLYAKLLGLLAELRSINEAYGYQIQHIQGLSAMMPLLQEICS
# Method in brief: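 Luminescence from ONE-Glo luciferase was the agonist read-out in HepG2-CYP2B6-hCAR cells exposed 24 h to test substances. Wells also held the CAR antagonist PK11195 at 0.75 µM final. Viability was by CellTiter-Fluor fluorescence.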
# [18] = HepG2 viability counterscreen (readout 2: ATP content) against the NCATS DSHEA and TCM libraries (AID 1794840)
# Method in brief: (§1)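 1,000 HepG2 cells/well, 4 h attach; compounds ~24 h, 37C/5% CO2. Readout 1: GF-AFC 25 uM final, 30 min, fluorescence 380/510 nm. Readout 2: CellTiter-Glo, 30 min RT, luminescence.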
# [19] = HepG2 viability counterscreen (readout 1: protease activity) against the NCATS DSHEA and TCM libraries (AID 1794841);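 further: cells exposed to compounds for about 24 h before the protease read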
# Method in brief: as §1
smiles,measurement,setting,value
COc1cccc(-c2cc(=O)c3ccccc3o2)c1N,Potency,[1],inactive
same,Potency,[2],inactive
same,Potency,[3],inactive
CCCCCN(C)CCC(O)(P(=O)(O)O)P(=O)(O)O,"activity change, negative = cytotoxicity",[4],-3.04% [at 3.71 µM] (inactive)
O=C1NC(=O)C(c2ccccc2)(c2ccccc2)N1,outcome,[4],inactive
same,Potency,[1],inactive
same,Potency,[2],inactive
same,Potency,[3],inactive
C[C@H](NC(=O)C(=O)Nc1ccccc1C(C)(C)C)C(=O)N[C@@H](CC(=O)O)C(=O)COc1c(F)c(F)cc(F)c1F,"activity change, negative = cytotoxicity",[4],-18.7% [at 8.35 µM] (inactive)
same,Potency,[2],inactive
same,Potency,[3],inactive
c1ccc2c(Cc3c[nH]c4ccccc34)c[nH]c2c1,outcome,[5],inactive
same,Potency,[2],inactive
same,Potency,[3],inactive
CC(C)=CC[C@@H](O)C1=CC(=O)c2c(O)ccc(O)c2C1=O,Potency,[6],16.3 µM (active)
same,Potency,[3],16.1 µM (active)
COc1cc(N2CCC(N3CCN(C)CC3)CC2)ccc1Nc1ncc(Cl)c(Nc2ccccc2S(=O)(=O)C(C)C)n1,activity,[7],-29.5%
same,Potency,[8],27.1 µM (active)
same,activity,[9],-19%
same,activity,[10],-27.6%
same,Potency,[2],inactive
same,Potency,[3],inactive
same,Potency,[11],inactive
NC(=O)[C@@H](CCC(F)(F)F)N(Cc1ccc(-c2ncon2)cc1F)S(=O)(=O)c1ccc(Cl)cc1,outcome,[4],inactive
same,Potency,[6],inactive
same,Potency,[2],inactive
same,Potency,[3],inactive
NC(=O)c1cnc(-c2ccc(C3(N)CCC3)cc2)c(-c2ccccc2)c1,activity,[7],-7.58%
same,"activity change, negative = inhibition",[8],0.723%
same,activity,[9],-51.4%
same,activity,[10],-17.2%
same,Potency,[2],inactive
same,Potency,[3],inactive
same,Potency,[11],inactive
same,Potency,[12],inactive
same,outcome,[13],inactive
CC1(C)CCC(CN2CCN(c3ccc(C(=O)NS(=O)(=O)c4ccc(NCC5CCOCC5)c([N+](=O)[O-])c4)c(Oc4cnc5[nH]ccc5c4)c3)CC2)=C(c2ccc(Cl)cc2)C1,activity,[7],-3.58%
same,"activity change, negative = inhibition",[8],1.26% [at 29.8 µM]
same,activity,[9],-11.4%
same,activity,[10],-21.8%
same,Potency,[2],inactive and 6.4 µM (active)
same,Potency,[3],inactive and 3.16 µM (active)
same,Potency,[11],inactive
same,Potency,[12],inactive
same,Potency,[14],inactive
same,outcome,[13],inactive
CCc1ccc(C=C2SC(=S)NC2=O)cc1,activity,[7],-2.96%
same,"activity change, negative = inhibition",[8],-3.11%
same,activity,[9],-15.7%
same,activity,[10],-1.21%
COc1cc(O)c2c(c1)C(=O)c1cc(C)cc(O)c1C2=O,outcome,[15],inactive
same,outcome,[16],inactive
same,Potency,[17],inactive
same,outcome,[18],inactive
same,outcome,[19],inactive
Cc1cccc(Nc2nc(-c3ccncc3)cs2)c1,activity,[7],-88.1%
same,Potency,[8],13.6 µM (active)
same,activity,[9],-73.8%
same,activity,[10],-88.3%
same,Potency,[2],inactive
same,Potency,[3],inactive
same,outcome,[13],inactive
COc1ccc(Cc2nccc3cc(OC)c(OC)cc23)cc1OC,activity,[7],-10.8%
same,"activity change, negative = inhibition",[8],-7.19%
same,activity,[9],-16.1%
same,activity,[10],-24.2%
same,Potency,[1],inactive
O=C(Nc1c(Cl)cncc1Cl)c1ccc(OC(F)F)c(OCC2CC2)c1,outcome,[4],inactive
same,Potency,[2],inactive
same,Potency,[3],inactive
CC(=O)N(C)C1(c2ccccc2)CCN(CCC[C@]2(c3ccc(Cl)c(Cl)c3)CCCN(C(=O)c3ccccc3)C2)CC1,activity,[7],-5.14%
same,"activity change, negative = inhibition",[8],0%
same,activity,[9],-62.2%
same,activity,[10],-6.52%
same,Potency,[2],inactive
same,Potency,[3],inactive
same,Potency,[11],inactive
same,Potency,[12],inactive
same,outcome,[13],inactive
C[N+](C)(C)CCCCCC[N+](C)(C)C,Potency,[1],inactive
same,Potency,[2],inactive
same,Potency,[3],inactive
COc1ccc(-c2nc(N3CCOCC3)c3sc(CN(C)c4ncc(C(=O)NO)cn4)cc3n2)cn1,Potency,[6],14.5 µM (active)
same,Potency,[2],inactive
same,Potency,[3],inactive
O=C(O)c1ccc(-c2c[nH]c3ncc(-c4ccccc4)cc23)cc1C1CCCC1,outcome,[4],inactive
same,Potency,[2],inactive
CC(=O)N[C@@H](CS)C(=O)O,outcome,[4],inactive
same,Potency,[1],inactive
same,Potency,[2],inactive
same,Potency,[3],inactive
CC1CCC(C(=O)N(c2cc(C#CC(C)(C)C)sc2C(=O)O)C2CCC(O)CC2)CC1 (stereo not given),outcome,[4],inactive
same,Potency,[6],inactive
same,Potency,[2],inactive
same,Potency,[3],9.04 µM (active)
same,Potency,[11],inactive
same,Potency,[12],inactive
same,Potency,[14],inactive
Cn1c(N2CCCCS2(=O)=O)nc(C(=O)NCc2ccc(F)cc2)c(O)c1=O,outcome,[4],inactive
same,Potency,[2],inactive
same,Potency,[3],inactive
same,Potency,[11],inactive
same,Potency,[12],1.34 µM (active)
same,Potency,[14],inactive
same,outcome,[13],inactive
CC#CCn1c(N2CCC[C@@H](N)C2)nc2c1c(=O)n(Cc1nc(C)c3ccccc3n1)c(=O)n2C,outcome,[4],inactive
same,Potency,[2],inactive
same,Potency,[3],inactive
C=CCc1ccc(O)c(-c2ccc(O)c(CC=C)c2)c1,outcome,[4],inactive
COc1cc2ncnc(Nc3ccc(F)c(Cl)c3)c2cc1OCCCN1CCOCC1,activity,[7],-74.8%
same,Potency,[8],24.1 µM (active)
same,activity,[9],-60.5%
same,activity,[10],-74.4%
same,Potency,[2],inactive
same,Potency,[3],inactive
same,Potency,[11],inactive
same,Potency,[12],inactive
same,outcome,[13],inactive
O=c1c(-c2ccc(O)cc2)coc2cc(O[C@@H]3O[C@H](CO)[C@H](O)[C@H](O)[C@H]3O)ccc12,outcome,[15],inactive
same,outcome,[16],inactive
same,Potency,[17],10 µM (active)
same,outcome,[18],inactive
same,outcome,[19],inactive
CC(=O)CCCCn1c(=O)c2c(ncn2C)n(C)c1=O,outcome,[4],inactive
same,Potency,[1],inactive
same,Potency,[2],inactive
same,Potency,[3],inactive
same,Potency,[11],inactive
same,Potency,[12],inactive
same,outcome,[13],inactive
COc1ccc(-c2coc3cc(O)ccc3c2=O)cc1,outcome,[18],inactive
same,outcome,[19],inactive
O=C(Nc1ccccc1-c1cn2c(CN3CCNCC3)csc2n1)c1cnc2ccccc2n1,activity,[7],-38.1%
same,Potency,[8],15.3 µM (active)
same,activity,[9],-43.9%
same,activity,[10],-31.7%
same,Potency,[2],inactive
same,Potency,[3],inactive
same,Potency,[12],inactive
same,outcome,[13],inactive
